# Experimental data: PubChem BioAssay
# Active and inactive are the calls of the source.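 The calls were made as follows: active = compounds giving at least 50% inhibition in the cell-based MKP-3 phosphatase rescue imaging test; inactive = the rest.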
# Tested on: not listed separately
# Assay: DUSP6 inhibitors restoring Erk phosphorylation by chemical complementation, primary imaging in DUSP6-transfected HeLa (AID 609);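 as to inhibition: phospho-Erk level distribution per well compared with pooled transfected vehicle control wells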
# Conditions: HeLa MKP-3 transfected, phospho-Erk imaging KS statistic; measured here: nuclear pErk red intensity z-score; at 10 µM; stronger effect = higher value; cells stimulated with TPA for 15 min
row,Compound,z-score
1,CC(=O)C1(C)OC(N)=C(C#N)C(c2ccccc2)C1(C#N)C#N (stereo unspecified),-1.55
2,CCCCOc1ccccc1/C=c1/sc2nc(-c3oc4ccccc4c3C)nn2c1=O,-0.0877
3,CCCOc1ccc(/C(O)=C2/C(=O)C(=O)N(CCN(C)C)C2c2ccncc2)cc1 (stereo unspecified),-1.31
4,Cc1onc(-c2ccccc2Cl)c1C(=O)N1CCN(c2nc3ccccc3s2)CC1,-1.2
5,COc1ccc2oc(=O)c(-c3nc(C)cs3)cc2c1,1.41
6,CCOC(=O)CSc1nc(NC#N)nc(N(CC)CC)n1,-1.34
7,CCOc1ccc(/C(O)=C2/C(=O)C(=O)N(CCN(C)C)C2c2ccccc2)cc1Cl (stereo unspecified),-1.22
8,CCCCOC(=O)Nc1ccc(S(=O)(=O)Nc2nc(C)cc(C)n2)cc1,-0.786
9,COc1ccc(C=NCCC2(O)CC(C)N(C)CC2C)cc1 (stereo unspecified),-1.22
10,Cc1ccc(C(C)C)c(OCCNc2nc3c(c(=O)n(C)c(=O)n3C)n2C)c1,2.45
11,CCOC(=O)CCc1c(C)c(C#N)c2nc3ccccc3n2c1-n1ccnc1C,-0.112
12,C=CCSc1nc(C)c(CC=C)c(=O)[nH]1,0.352
13,CC1C[C@@]2(NC(=O)NC2=O)C(C)CN1C (stereo partly specified),-0.779
14,Cc1nnc(C)n1/N=C/c1cc(Br)cc(Br)c1O,-0.137
15,Clc1ccc2[nH]c3c(NCCN4CCOCC4)ncnc3c2c1,1.3
16,Cc1cc(C)n(CC(=O)N2c3ccccc3Sc3ccccc32)n1,-0.852
17,Cn1c(NCC(O)c2ccccc2)nc2c1c(=O)n(Cc1ccc(Cl)c(Cl)c1)c(=O)n2C (stereo unspecified),1.81
18,COc1ccccc1-c1nn2c(-c3ccco3)nnc2s1,-0.198
19,CCCCNC(=O)c1c(N)n(/N=C/c2cccnc2)c2nc3ccccc3nc12,0.256
20,CCOc1ccc(C2C(C(=O)c3ccc(C)o3)=C(O)C(=O)N2CCCN(CC)CC)cc1 (stereo unspecified),0.452

# Target: Dual specificity protein phosphatase 6 (Homo sapiens) (UniProt Q16828)
# Assay: as above
# Conditions: HeLa MKP-3 transfected, phospho-Erk imaging KS statistic; at 10 µM; stronger effect = higher value; cells stimulated with TPA for 15 min
# Sequence of Dual specificity protein phosphatase 6 (Homo sapiens) (Q16828 whole entry, looked up): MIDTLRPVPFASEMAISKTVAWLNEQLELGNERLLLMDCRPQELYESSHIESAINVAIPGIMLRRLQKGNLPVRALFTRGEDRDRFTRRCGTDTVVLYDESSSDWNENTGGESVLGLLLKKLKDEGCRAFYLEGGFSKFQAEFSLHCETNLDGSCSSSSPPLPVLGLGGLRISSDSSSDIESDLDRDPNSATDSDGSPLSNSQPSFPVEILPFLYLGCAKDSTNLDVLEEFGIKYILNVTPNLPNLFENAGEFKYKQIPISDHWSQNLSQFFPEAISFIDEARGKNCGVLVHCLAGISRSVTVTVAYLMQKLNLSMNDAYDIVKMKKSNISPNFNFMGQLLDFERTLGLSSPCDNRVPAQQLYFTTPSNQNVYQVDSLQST
row,Compound,inhibition
1,O=C(c1ccc(=O)oc1)N1CCN(c2ccc(F)cc2)CC1,17.4% (inactive)
2,CC(C)(C)C1=Nn2c(nnc2-c2ccco2)SC1,-6.06% (inactive)
3,COc1cc(OC)cc(C(=O)N2CCC(N3CCCCCC3)CC2)c1,32.7% (inactive)
4,COc1cc(=O)n2c(-c3ccccc3)csc2n1,13.2% (inactive)
5,COc1ccccc1OCC(=O)Nc1ccc(S(=O)(=O)Nc2cc(C)nc(C)n2)cc1,4.25% (inactive)
6,COCCCNC(=O)c1c(N)n(/N=C/c2cccs2)c2nc3ccccc3nc12,17.4% (inactive)
7,CCOC(=O)CNS(=O)(=O)c1cc(-c2nn(C)c(=O)c3ccccc23)ccc1C,8.76% (inactive)
8,N#CC1=C(SCc2ccccc2)NC2=C(C(=O)CCC2)C1c1ccc2c(c1)OCO2 (stereo unspecified),-4.27% (inactive)
9,CCOC(=O)c1[nH]c2cc3c(cc2c1NC(=O)CN1CCc2ccccc2C1)OCO3,-1.75% (inactive)
10,CCOC(=O)c1ccc(NC(=O)CCC(CC)C(=O)O)cc1 (stereo unspecified),27.7% (inactive)
11,CCOC(=O)CSc1nc2ccccc2c(=O)n1C,-5.89% (inactive)
12,CC(O)Cn1ccccc1=N (stereo unspecified),-2.29% (inactive)
13,CC1CN(C2CCN(S(=O)(=O)Cc3ccccc3)CC2)CC(C)O1 (stereo unspecified),5.57% (inactive)
14,CN1CCN(c2ncnc3c2[nH]c2ccc(F)cc23)CC1,-8.76% (inactive)
15,COc1cc(-c2nn3c(C4CCCCC4)nnc3s2)cc(OC)c1OC,-7.86% (inactive)
16,O=C1OC(Nc2ccc(Br)cn2)c2ccccc21 (stereo unspecified),-8.27% (inactive)
17,Cc1nnc2n(Cc3ccccc3)c(=O)c3c4c(sc3n12)CN(Cc1ccccc1)CC4,-7.28% (inactive)
18,O=C(O)C(Cc1c[nH]c2ccccc12)NS(=O)(=O)c1cccc2nsnc12 (stereo unspecified),19.1% (inactive)
19,Cc1ccc(C(=O)C2=C(O)C(=O)N(c3ncccn3)C2c2ccc(Cl)cc2)o1 (stereo unspecified),7.83% (inactive)
20,CC(=O)C1(C)OC(N)=C(C#N)C(c2ccccc2)C1(C#N)C#N (stereo unspecified),-2.91% (inactive)
21,CCCCOc1ccccc1/C=c1/sc2nc(-c3oc4ccccc4c3C)nn2c1=O,2.46% (inactive)
22,CCCOc1ccc(/C(O)=C2/C(=O)C(=O)N(CCN(C)C)C2c2ccncc2)cc1 (stereo unspecified),-4.7% (inactive)
23,Cc1onc(-c2ccccc2Cl)c1C(=O)N1CCN(c2nc3ccccc3s2)CC1,25.4% (inactive)
24,COc1ccc2oc(=O)c(-c3nc(C)cs3)cc2c1,-2.07% (inactive)
25,CCOC(=O)CSc1nc(NC#N)nc(N(CC)CC)n1,13.2% (inactive)
26,CCOc1ccc(/C(O)=C2/C(=O)C(=O)N(CCN(C)C)C2c2ccccc2)cc1Cl (stereo unspecified),2.92% (inactive)
